Data taken from PubChem BioAssay (NCI).
Compounds without any hit were thinned out: in the full panel of roughly 83,000, 20% have a hit.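 In brief: 96-well plates, 48 h treatment, single concentration, percent growth endpoint.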 A number with no mark means an inactive call. The source made the active and inactive calls. Rule for the calls: active = growth percent below 10; inactive = the rest.

System: NCI-H23 lung
Test: NCI-60 one-dose screen, 48 h (100 = growth as untreated, 0 = no growth, -100 = all killed)
Details: 10 µM unless noted

| SMILES | growth |
| --- | --- |
| CCC(CC)N1C(=O)/C(=c2\sc3n(c2=O)NC2C(N=3)N(CC)C(=O)N2CC)c2ccccc21 (stereo not drawn) | 44.1% |
| CN1CCN(c2ccc(/C=N/Nc3nc4ccccc4c(=O)n3-c3ccccc3)cc2)CC1 | 103% |
| CC1=NC2=NC(=O)/C(=C3/N=C(C)C=C(c4ccccc4)N3N)NN2C(c2ccccc2)=C1 | 106% |
| Nc1ncc(-c2ccc3ncnc(N4CCc5cc(F)c(F)cc54)c3c2)cn1 | 38.3% |
| COc1ccc(Oc2ccc(/C=N/NC(=O)CSc3nc4ccccc4c(=O)n3-c3ccc(Cl)cc3)cc2)cc1 | 41.6% |
| COc1ccc2c(c1)Oc1nc(N)c(C#N)c(N)c1C2Sc1ccc(C)cc1 (stereo not drawn) | -19.3% (active) |
| CC(=O)C1=C(C)NC(NN)=NC1c1cccc(Cl)c1 (stereo not drawn) | 99.9% |
| O=C(NNc1nc2cc(F)ccc2n2c(CO)ccc12)c1cnccn1 | 22.8% |
| NC(N)=Nc1ccc(Oc2cccc(NC(N)=Nc3ccc(Br)cc3)c2)cn1 | 61.1% |
| CCOC(=O)C1=NNC(c2ccc(Cl)cc2)C1C(=O)N1C(=S)NC(=O)C1CC(C)C (stereo not drawn) | 99.3% |
| CC/C(=C/c1c(O)cccc1OC)c1ccc2c(OC)cccc2[o+]1 | 98.9% |
| Cn1ccnc1C(=O)/C=C/c1ccc(CNC(=O)c2ccc(Cl)cc2)cc1 | -7.45% (active) |
| COc1c(N2CC3CCCNC3C2)c(F)cc2c(=O)c(C(=O)N/N=C/c3ccc(F)cc3)cn(C3CC3)c12 (stereo not drawn) | 87.9% |
| CN(C)CCNC(=O)c1ccc(-c2nc3ccc4[nH]ncc4c3c3c2CCC3)cc1 | -15.2% (active) |
| C=C(C=O)[C@@H]1CC[C@]2(COC(C)=O)CC[C@]3(C)C(CC[C@@H]4[C@@]5(C)CC[C@H](OC(C)=O)C(C)(C)[C@@H]5CC[C@]43C)[C@@H]12 (stereo partly drawn) | -22.4% (active) |
| COc1c(N2CC3CCCNC3C2)c(F)cc2c(=O)c(C(=O)N/N=C/c3c[nH]c4ccccc34)cn(C3CC3)c12 (stereo not drawn) | 102% |
| COc1cc(C2N=C(NNc3ccccc3)NC(C)=C2C(C)=O)ccc1O (stereo not drawn) | 96.7% |
| CCCCCc1ccc(S(=O)(=O)Nc2cccc(-c3csc(NC(=O)CNCCN(C)C)n3)c2)cc1 | 94.6% |
| CCCCCc1ccc(S(=O)(=O)Nc2cccc(-c3csc(NC(=O)CCCCCN4CCN(CCO)CC4)n3)c2)cc1 | 81.1% |

| SMILES | growth |
| --- | --- |
| CS(=O)(=O)Nc1cc(-c2ccc3ncc(C#N)c(NCc4ccccc4O)c3c2)cnc1Cl | -7.77% (active) |
| CC(=O)N1C(=S)NC(=O)C1CC(C)C (stereo not drawn) | 106% |
| COc1cc(/C=C2\C(=O)Nc3ccccc32)ccc1OCc1ccc(Cl)cc1 | 93.3% |
| COc1cc2oc(-c3cccc(NC(=O)c4cc(N)ccc4Cl)c3)cc(=O)c2c(OC)c1OC | 102% |
| COc1ccc(Cn2cc3c(c2-c2cc(OC)c(OC)c(OC)c2)CCc2c(CN4CCCC4)noc2-3)cc1 | 7.29% (active) |
| CCCCCc1ccc(S(=O)(=O)Nc2cccc(-c3csc(NCCN4CCN(C)CC4)n3)c2)cc1 | 84% |
| CCC1=Cc2cc(OC)ccc2OC12C=Cc1cc(OC)ccc1O2 (stereo not drawn) | 17% |
| CCCCCc1ccc(S(=O)(=O)Nc2cccc(-c3csc(NC(=O)CCCCCN4CCN(C)CC4)n3)c2)cc1 | 75.7% |
| N#Cc1cnc2ccc(-c3cnc4[nH]ncc4c3)cc2c1N1CCc2cc(F)c(Cl)cc21 | 7.08% (active) |
| CC(C)C[C@@H]1N[C@@]2(C(=O)Nc3ccccc32)[C@@H](c2ccc(F)cc2)[C@@H]1C(=O)c1ccc(O)cc1 | 91.6% |
| O=C(NNc1nc2cc(F)cc(F)c2n2cccc12)c1cnccn1 | 24.6% |
| O=C(NNc1nc2cc(F)c(F)cc2n2cccc12)c1cnccn1 | 34.5% |
| O=C(CNc1nc(-c2cccc([N+](=O)[O-])c2)cs1)Nc1cccc([N+](=O)[O-])c1 | -29.7% (active) |
| CC(Nc1c(C#N)cnc2ccc(-c3cnc(N)nc3)cc12)c1ccccc1 (stereo not drawn) | 13.1% |
| C=CCn1c(SCC(=O)Nc2ccc(C(=O)/C=C/c3ccc(Cl)cc3)cc2)nnc1-c1c[nH]c2ccccc12 | 77.8% |
| CCCCCc1ccc(S(=O)(=O)Nc2cccc(-c3csc(NC(=O)CN4CCN(C)CC4)n3)c2)cc1 | 95.1% |
| O=C(NCc1ncc[nH]1)c1ccc(-c2nc3ccc4[nH]ncc4c3c3c2CCCC3)cc1 | 14.4% |
| Cc1c(Cl)cccc1S(=O)(=O)Nc1ccc2c(c1)C(=O)N(C1CCC(=O)NC1=O)C2=O (stereo not drawn) | 102% |
| COC(=O)C1(C)CCC[C@]2(C)[C@H]3C[C@H]4C(C(C)C)=C[C@]3(CC[C@@H]12)[C@H]1[C@@H]4[C@@H](OC(=O)c2ccco2)CC[C@@H]1OC(=O)c1ccco1 (stereo partly drawn) | 104% |
